# Records with an inconclusive call do not appear. Calls of active or inactive are those of the source. Rule for the calls: active = hit-call score of the fitted dose curve at least 0.9, where 1 is the maximum; inconclusive = response in the unintended direction; inactive = score below 0.9.
# Assays:
# [1] = biological target: human Insulin Receptor (InsR), INSR (gene 3643) (UniProt P06213); assay: NVS_ENZ_hInsR: NovaScreen (NVS) Enzymatic Assay for human Insulin Receptor (InsR) (AID 2283168)
# Summary of the method: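 Fluorescent substrate phosphorylation by recombinant kinase, product resolved by electrophoretic mobility shift, read 1 h after dosing. Screened in duplicate at 25 uM; hits (e.g., 30% inhibition) run in concentration-response to 50 uM; DMSO as baseline.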
# [2] = biological target: human Janus Kinase 2 (Jak2), JAK2 (gene 3717) (UniProt O60674); assay: NVS_ENZ_hJak2: NovaScreen (NVS) Enzymatic Assay for human Janus Kinase 2 (Jak2) (AID 2283169)
# Sequence of human Janus Kinase 2 (Jak2), JAK2 (gene 3717) (O60674 whole entry, looked up): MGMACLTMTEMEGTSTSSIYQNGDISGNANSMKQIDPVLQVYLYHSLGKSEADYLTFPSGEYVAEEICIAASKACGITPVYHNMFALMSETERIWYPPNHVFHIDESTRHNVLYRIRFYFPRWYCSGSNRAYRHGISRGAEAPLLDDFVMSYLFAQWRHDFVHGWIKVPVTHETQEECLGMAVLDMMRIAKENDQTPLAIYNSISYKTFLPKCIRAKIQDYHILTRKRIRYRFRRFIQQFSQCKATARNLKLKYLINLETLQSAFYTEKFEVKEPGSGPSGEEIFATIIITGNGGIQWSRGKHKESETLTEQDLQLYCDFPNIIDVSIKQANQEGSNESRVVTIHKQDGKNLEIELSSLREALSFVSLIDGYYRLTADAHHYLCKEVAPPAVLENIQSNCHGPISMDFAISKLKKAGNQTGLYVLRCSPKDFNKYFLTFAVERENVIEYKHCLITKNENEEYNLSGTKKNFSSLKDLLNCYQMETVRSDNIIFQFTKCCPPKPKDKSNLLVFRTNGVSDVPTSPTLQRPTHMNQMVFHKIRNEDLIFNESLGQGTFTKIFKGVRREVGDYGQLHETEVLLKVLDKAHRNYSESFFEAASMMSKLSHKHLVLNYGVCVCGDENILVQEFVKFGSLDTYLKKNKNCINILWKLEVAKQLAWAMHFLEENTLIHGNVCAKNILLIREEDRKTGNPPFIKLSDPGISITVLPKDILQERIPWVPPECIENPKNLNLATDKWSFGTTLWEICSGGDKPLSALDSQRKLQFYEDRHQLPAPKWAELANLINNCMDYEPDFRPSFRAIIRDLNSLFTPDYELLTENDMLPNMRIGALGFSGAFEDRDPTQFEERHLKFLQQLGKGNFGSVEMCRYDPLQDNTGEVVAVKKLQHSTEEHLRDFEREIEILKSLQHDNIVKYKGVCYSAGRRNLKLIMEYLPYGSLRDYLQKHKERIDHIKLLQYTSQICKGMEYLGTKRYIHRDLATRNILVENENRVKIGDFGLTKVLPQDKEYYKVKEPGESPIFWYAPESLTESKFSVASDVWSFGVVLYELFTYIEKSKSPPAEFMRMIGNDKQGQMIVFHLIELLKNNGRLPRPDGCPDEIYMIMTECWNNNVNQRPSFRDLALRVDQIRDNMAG
# Summary of the method: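 Cell-free recombinant human JAK2 enzyme activity assay, fluorescence/electrophoretic mobility shift read 1 h after dosing. Screened in duplicate at 25 uM, then concentration-response up to 50 uM; activity as signal loss relative to DMSO.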
# [3] = biological target: human c-Jun N-terminal Kinases (JNK2), MAPK9 (gene 5601) (UniProt P45984); assay: NVS_ENZ_hJNK2: NovaScreen (NVS) Enzymatic Assay for human c-Jun N-terminal Kinases (JNK2) (AID 2283171)
# Sequence of human c-Jun N-terminal Kinases (JNK2), MAPK9 (gene 5601) (P45984 whole entry, looked up): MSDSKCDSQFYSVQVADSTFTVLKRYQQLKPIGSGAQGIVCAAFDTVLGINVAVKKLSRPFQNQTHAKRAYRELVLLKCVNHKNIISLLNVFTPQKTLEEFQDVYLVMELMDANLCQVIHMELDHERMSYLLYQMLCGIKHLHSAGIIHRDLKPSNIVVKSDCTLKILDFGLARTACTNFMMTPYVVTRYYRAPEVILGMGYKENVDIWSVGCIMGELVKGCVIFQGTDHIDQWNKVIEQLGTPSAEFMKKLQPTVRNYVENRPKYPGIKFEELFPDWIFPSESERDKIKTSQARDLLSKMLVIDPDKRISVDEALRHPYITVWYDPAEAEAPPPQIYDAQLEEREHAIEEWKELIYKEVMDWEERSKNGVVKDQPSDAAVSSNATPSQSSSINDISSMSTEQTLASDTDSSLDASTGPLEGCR
# Summary of the method: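 Cell-free recombinant human JNK2 activity assay; fluorescent substrate and product separated by electrophoretic mobility shift, read 1 h after dosing. Primary duplicate screen at 25 uM; actives run in concentration-response up to 50 uM, relative to DMSO.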
# [4] = biological target: human MET Proto-Oncogene, Receptor Tyrosine Kinase (MET), MET (gene 4233) (UniProt P08581); assay: NVS_ENZ_hMet: NovaScreen (NVS) Enzymatic Assay for human MET Proto-Oncogene, Receptor Tyrosine Kinase (MET) (AID 2283180)
# Sequence of human MET Proto-Oncogene, Receptor Tyrosine Kinase (MET), MET (gene 4233) (P08581 whole entry, looked up): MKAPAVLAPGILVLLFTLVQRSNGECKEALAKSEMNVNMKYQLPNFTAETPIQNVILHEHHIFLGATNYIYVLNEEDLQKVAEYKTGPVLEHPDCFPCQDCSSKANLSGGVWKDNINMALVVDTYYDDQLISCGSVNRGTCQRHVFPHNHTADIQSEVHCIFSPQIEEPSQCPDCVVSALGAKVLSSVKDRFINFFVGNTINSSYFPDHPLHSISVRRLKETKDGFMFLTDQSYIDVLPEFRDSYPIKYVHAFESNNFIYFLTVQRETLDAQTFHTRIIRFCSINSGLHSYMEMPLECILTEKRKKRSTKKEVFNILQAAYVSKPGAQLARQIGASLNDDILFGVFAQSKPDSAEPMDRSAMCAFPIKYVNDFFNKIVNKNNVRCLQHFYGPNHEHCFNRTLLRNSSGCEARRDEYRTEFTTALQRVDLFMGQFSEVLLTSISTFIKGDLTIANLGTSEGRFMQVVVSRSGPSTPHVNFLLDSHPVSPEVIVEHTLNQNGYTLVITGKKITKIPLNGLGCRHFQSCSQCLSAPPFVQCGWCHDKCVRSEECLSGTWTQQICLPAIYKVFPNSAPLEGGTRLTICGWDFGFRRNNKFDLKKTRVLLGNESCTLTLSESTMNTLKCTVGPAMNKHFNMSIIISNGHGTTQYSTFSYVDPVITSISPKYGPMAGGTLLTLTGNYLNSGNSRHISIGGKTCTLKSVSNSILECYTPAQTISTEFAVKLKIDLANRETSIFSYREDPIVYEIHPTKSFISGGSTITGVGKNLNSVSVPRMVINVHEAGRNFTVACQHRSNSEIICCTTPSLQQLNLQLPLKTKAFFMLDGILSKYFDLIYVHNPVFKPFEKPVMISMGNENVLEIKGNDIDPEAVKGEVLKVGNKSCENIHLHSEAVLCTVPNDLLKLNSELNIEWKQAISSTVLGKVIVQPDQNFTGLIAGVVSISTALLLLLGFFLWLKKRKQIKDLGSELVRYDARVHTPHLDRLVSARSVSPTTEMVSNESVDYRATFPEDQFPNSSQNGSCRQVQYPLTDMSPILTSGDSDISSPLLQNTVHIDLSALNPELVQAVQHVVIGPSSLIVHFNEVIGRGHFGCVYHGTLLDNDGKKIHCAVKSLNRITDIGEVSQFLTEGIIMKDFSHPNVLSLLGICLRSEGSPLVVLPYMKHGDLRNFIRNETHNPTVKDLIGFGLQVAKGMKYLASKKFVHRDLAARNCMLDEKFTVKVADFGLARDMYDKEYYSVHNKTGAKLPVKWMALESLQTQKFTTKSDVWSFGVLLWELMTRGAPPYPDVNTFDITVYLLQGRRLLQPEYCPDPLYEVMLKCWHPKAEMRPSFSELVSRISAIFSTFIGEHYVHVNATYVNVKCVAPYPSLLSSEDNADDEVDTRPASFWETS
# Summary of the method: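 Cell-free MET kinase assay using recombinant protein and fluorescent substrate, with mobility-shift separation; read 1 h after dosing. Primary duplicate at 25 uM; actives in singleton concentration-response to 50 uM maximum. Signal loss versus DMSO.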
# Sequence of human Insulin Receptor (InsR), INSR (gene 3643) (P06213 whole entry, looked up): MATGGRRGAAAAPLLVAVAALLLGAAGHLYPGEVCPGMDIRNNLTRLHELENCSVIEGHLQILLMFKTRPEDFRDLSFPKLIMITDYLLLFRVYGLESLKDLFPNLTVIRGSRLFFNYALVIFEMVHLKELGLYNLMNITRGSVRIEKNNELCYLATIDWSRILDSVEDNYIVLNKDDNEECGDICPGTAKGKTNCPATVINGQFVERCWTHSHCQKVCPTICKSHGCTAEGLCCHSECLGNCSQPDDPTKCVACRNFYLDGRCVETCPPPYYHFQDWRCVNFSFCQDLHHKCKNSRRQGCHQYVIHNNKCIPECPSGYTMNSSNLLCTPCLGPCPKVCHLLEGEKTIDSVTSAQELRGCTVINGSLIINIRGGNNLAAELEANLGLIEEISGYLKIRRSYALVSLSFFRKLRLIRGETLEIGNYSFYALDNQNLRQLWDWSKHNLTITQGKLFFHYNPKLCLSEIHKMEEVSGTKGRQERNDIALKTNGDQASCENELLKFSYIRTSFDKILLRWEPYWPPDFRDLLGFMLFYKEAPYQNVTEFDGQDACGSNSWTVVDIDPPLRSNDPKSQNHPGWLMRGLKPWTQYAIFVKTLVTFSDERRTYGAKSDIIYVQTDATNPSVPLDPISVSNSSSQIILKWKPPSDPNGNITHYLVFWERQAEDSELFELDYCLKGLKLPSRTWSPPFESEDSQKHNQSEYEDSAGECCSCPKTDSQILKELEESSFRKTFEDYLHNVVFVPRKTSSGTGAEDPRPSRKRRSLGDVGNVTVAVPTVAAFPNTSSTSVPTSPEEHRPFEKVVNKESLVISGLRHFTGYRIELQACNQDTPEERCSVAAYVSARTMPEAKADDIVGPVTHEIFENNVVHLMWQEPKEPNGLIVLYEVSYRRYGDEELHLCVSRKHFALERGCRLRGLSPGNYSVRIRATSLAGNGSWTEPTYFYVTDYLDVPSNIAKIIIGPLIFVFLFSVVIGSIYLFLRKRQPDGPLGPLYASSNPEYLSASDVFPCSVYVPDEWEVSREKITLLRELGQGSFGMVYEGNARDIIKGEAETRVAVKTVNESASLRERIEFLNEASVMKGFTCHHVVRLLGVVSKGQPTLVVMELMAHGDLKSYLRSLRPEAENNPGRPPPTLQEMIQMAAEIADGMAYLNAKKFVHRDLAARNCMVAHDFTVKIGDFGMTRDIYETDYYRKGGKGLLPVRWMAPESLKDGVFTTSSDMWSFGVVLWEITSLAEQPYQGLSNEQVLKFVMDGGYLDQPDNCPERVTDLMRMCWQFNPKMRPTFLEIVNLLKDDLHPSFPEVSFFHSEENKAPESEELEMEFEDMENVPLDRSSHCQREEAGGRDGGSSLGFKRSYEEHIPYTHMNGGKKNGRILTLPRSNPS
smiles,measurement,setting,value
c1ccc2c(c1)-c1cccc3cccc-2c13,outcome,[1],inactive
CCCCCCCCCCCCCN1CC(C)OC(C)C1 (stereo unspecified),outcome,[1],inactive
COc1cc(C=O)cc2c1[C@H](COC(N)=O)[C@]1(OC(C)=O)ON2C[C@H]2[C@@H]1N2C(C)=O,AC50,[2],6.08 nM (active)
CCNS(=O)(=O)C(F)(F)C(F)(F)C(F)(F)C(F)(F)C(F)(F)C(F)(F)C(F)(F)C(F)(F)F,outcome,[3],inactive
same,outcome,[4],inactive
O=[N+]([O-])C(Br)(CO)CO,outcome,[4],inactive

# From PubChem BioAssay (EPA / NIEHS)
